Assay outcomes from PubChem.
HepG2 tox: HepG2 cytotoxicity, counter-screen for TGF-b inhibitors; HepG2 CAGA-GFP viability, ATP luminescence, 18 h; Potency, µM (highest dose often 46.1 µM), inactives show at the top dose activity change, negative = cytotoxicity, hits mostly cytotoxic; 0.76% of 410,000 active; further: potency means the concentration at half of the fitted maximal effect
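HepG2 CAGA-GFP cells (1000/well, DMEM with 1% FBS) received compound, then TGF-beta at 500 pg/mL final, and were incubated 18 hours at 37 degrees C. Viability was read by CellTiter-Glo luminescence. Media-only wells were set as complete cell-killing and DMSO as no toxicity.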
TGFb inhibitor: blocks TGF-b signaling. HepG2 CAGA-GFP TGF-b/SMAD3 reporter, GFP fluorescence, 18 h; TGF-beta stimulated, 500 pg/mL final. Potency, µM (titrated, usually from 46.1 µM), without a hit: top-dose activity, negative = inhibition, most hits filed as inhibitors. 1.2% of 410,000 active; further: potency means the concentration at half of the fitted maximal effect; on the % scale 0 is the no-effect control and ±100 the full control effect; nearly all actives have a fitted effect of over 65% in size
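Inhibition of TGF-beta-driven CAGA-GFP reporter expression in HEPG2 cells is measured by cellular GFP fluorescence after 18 h stimulation with 500 pg/mL recombinant TGF-beta in 1% FBS medium at 37 degrees C.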
ALOX12 inh: blocks human arachidonate 12S-lipoxygenase | Potency, µM (doses to about 108 µM), for inactives: at the highest dose activity change, negative = inhibition, most hits filed as inhibitors | purified 12hLO, xylenol orange hydroperoxide absorbance | P18054 | 1.1% of 580,000 active; further: potency means the concentration at half of the fitted maximal effect; on the % scale 0 is the no-effect control and ±100 the full control effect
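Hydroperoxide product was detected by ferrous iron/xylenol orange as the 573 to 405 nm absorbance ratio. Arachidonic acid at 40 uM (final) was turned over for 30 min at room temperature by 150 nM human 12hLO, pH 7.0 Hepes buffer, after 15 min compound preincubation.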
S2 tox: viability counter-screen for ATXN expression inhibitors; 0.49% of 400,000 active; S2 cells (HEK-293 line with an ATXN2-luciferase reporter) viability, CellTiter-Fluor protease fluorescence, 24 h; Potency, µM (doses to about 56.7 µM), actives largely listed as cytotoxic; AID 651635; further: potency means the concentration at half of the fitted maximal effect; nearly all actives have a fitted effect of over 40% in size
ATXN2 expr inh: reduces ATXN2 reporter expression in HEK-293 cells; HEK-293 ATXN2-luciferase reporter, luminescence, 24 h; 0.72% of 360,000 active; Potency, µM (titrated, usually from 57 µM), for the others: at the highest dose activity change, negative = inhibition, usual class: inhibitors; further: potency means the concentration at half of the fitted maximal effect; on the % scale 0 is the no-effect control and ±100 the full control effect; nearly all actives have a fitted effect of over 55% in size
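qHTS (up to 57 uM final) was run with 24 h compound exposure of reporter cells at 37 °C. Each well was multiplexed: SteadyGlo luminescence measured ATXN2-luciferase expression after a fluorogenic Gly-Phe-AFC viability readout (25 uM final).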
EBOV S4 ratio: blocks Ebola virus entry, screen 4 ratio readout; AC50, µM; 79% of 170 active; Ebola pseudovirus entry assay, ratio channel; AID 1117308; shares compounds with ATXN2 expr inh; calls by dose curve
EBOV S4 blue: blocks Ebola virus entry, screen 4 blue channel readout; shares compounds with ATXN2 expr inh; Ebola virus entry assay, blue channel fluorescence ratio; Channel: blue; calls only; 170 tested, under 10 active; call rule not given here
EBOV S4 green: blocks Ebola virus entry, screen 4 green channel readout; AID 1117316; 170 tested, under 10 active; shares compounds with ATXN2 expr inh; calls only; Ebola virus entry reporter assay, green fluorescence channel; Channel: green; call rule not given here
Numbers without * were called inactive; i = inactive; u = inconclusive; x = not tested or not shown; [ ] = remark or other dose. Only a sample is shown. Unless noted, the call rests on the fitted dose curve; in most records, active means well fitted curve in the direction sought with a large enough effect; inconclusive means small, poorly fitted or top-dose-only effect, or another doubt; inactive means no such curve, though single readings can be large; an effect the other way counts as inactive or inconclusive.

SMILES	HepG2 tox	TGFb inhibitor	ALOX12 inh	S2 tox	ATXN2 expr inh	others
CN1C2CCC1CC(C(=O)OC(CO)c1ccccc1)C2 (stereo not drawn)	x	x	-17.0%	x	x
CCOC(=O)[C@]12Cc3cc(OC)c(OC)cc3[C@H]1N(Cc1ccccc1)C(=O)c1ccccc12	-17.9%	-2.7%	1.1%	i	-19.7%
C[C@H](N)[C@H](O)c1ccc(O)c(O)c1	x	x	i	u	-8.4%	EBOV S4 ratio=i;EBOV S4 blue=i;EBOV S4 green=i
CC[C@H](OC(C)=O)C(C[C@H](C)N(C)C)(c1ccccc1)c1ccccc1	-30.4%	9.7%	-3.7%	i	-21.0%
COCCNC(=O)[C@H]1CN2CC[C@H]1C[C@@H]2Cn1cc(CC2CCCCC2)nn1	x	x	2.0%[176 µM]	x	x
CCn1nccc1C(=O)N1[C@H]2CC[C@@H]1c1cnc(-c3ccccc3)nc1C2	x	x	-3.2%	x	x
Cc1ccc(-n2nnnc2C2(NC(C)C)CCCCC2)cc1	x	x	4.6%	x	x
Cc1ncc2c(n1)C[C@@H]1CC[C@H]2N1C(=O)c1nn(C)c2ccccc12	x	x	40.5%	x	x
c1ccc(N2CCN(c3ccccc3)CC2)cc1	-0.4%	-12.2%	x	x	x
CC(=O)Nc1ccc(-c2ccc(=O)n3c2[C@@H]2C[C@@H](CN(C(=O)C(C)(C)C)C2)C3)cc1	x	x	26.0%[176 µM]	x	x
O=C(O)c1nn(Cc2ccc(Cl)cc2)c2ccccc12	-20.2%	-4.2%	u	i	x
C#C[C@H]1CN2CC[C@H]1C[C@@H]2CNS(=O)(=O)CCC	x	x	8.5%[176 µM]	x	x
CCOC(=O)[C@]12Cc3cc(OC)ccc3[C@H]1N(C)C(=O)c1ccccc12	x	x	-28.5%	i	16.2%
NC[C@H](O)c1ccc(O)c(O)c1	-2.7%	-0.5%	u	i	-21.4%	EBOV S4 ratio=i;EBOV S4 blue=i;EBOV S4 green=i
Cc1ncc2c(n1)C[C@@H]1CC[C@H]2N1C(=O)c1ccc(C(C)C)cc1	x	x	29.8%	x	x
